The values below come from PubChem BioAssay AID485313 (National Center for Advancing Translational Sciences (NCATS), 2010).

Among all 320,000 compounds or so, about 7,600 (2.4%) were called active. A call without a number means that no potency is given here. Roughly 3% stayed inconclusive and do not appear here. Calls come from the whole dose curve; as a rule, active = well fitted activation curve with a large enough effect; inconclusive = small, poorly fitted or top-dose-only effect; inactive = no such curve, though single readings can be large or run the other way. The sample as a whole holds a higher share of actives than the screen did.
Potency is the fitted concentration of half-maximal effect.

The test can be described thus: qHTS Assay for NPC1 Promoter Activators.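 For activation: reporter is driven by a mutant NPC1 promoter.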 Note: nearly all actives have a fitted effect of over 60% in size. To be noted: Huh7 NPC1 promoter luciferase reporter, 24 h; series mostly up to 9.22 µM. The method, boiled down:
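NPC1 promoter–luciferase Huh7 cells; 24 h compound; luminescence.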
As for `Cc1ccc(NC(=O)CCCNC(=O)c2ccc(Cl)cc2)cc1S(=O)(=O)N1CCOCC1`, the Potency entry is “inactive”.
With `Cn1nc(-c2ccccc2)c(-c2nc(-c3ccc(Cl)cc3)no2)c1Cl` the entry was “inactive”; with `Clc1ccc2nc(CSc3ccccc3)cn2c1`, 501 nM (active); with `CN(CC(=O)NCc1ccc2c(c1)OCO2)CC(=O)Nc1ccc(F)c(F)c1F`, “inactive”.
As for `CN(C(=O)COC(=O)c1cc(=O)[nH]c2ccccc12)C1CCCCC1`, the Potency entry is “inactive”.
With `COc1ccccc1C(=O)NC(CCSC)C(=O)N1CCN(C(C)=O)CC1` (configuration not stated) the entry was “inactive”.
With `Cc1nc(-c2ccc([N+](=O)[O-])cc2)c(-c2ccccc2)o1` the entry was “inactive”.
Turning to `O=C(COC(=O)CNC(=O)C1CCCCC1)Nc1cccc(F)c1`, the Potency result is “inactive”.
The result for `CC1(C)Cc2ccccc2/C(=C/C(=O)c2ccccc2)N1` reads “inactive”.
The result for `CCOC(=O)C1CCCN(C(=O)c2ccc(C)c(S(=O)(=O)N3CCCCC3)c2)C1` (configuration not stated) reads “inactive”.
Turning to `O=C(Nc1ccccc1)c1ccc(NC(=O)c2cccs2)cc1`, the Potency result was “inactive”.
On to `O=C(Cn1cnc2c(cnn2-c2ccccc2)c1=O)NCc1ccccc1`, for which the Potency result was “inactive”.
The result for `Cc1ccc(S(=O)(=O)Nc2nc(C)cc(N/N=C/c3ccc(O)cc3)n2)cc1` reads “inactive”; that for `Cc1cccc(NC(=O)CSCC(=O)Nc2nnc(C3CC3)s2)c1`, “inactive”; that for `O=C(CCS(=O)(=O)Cc1ccccc1)Nc1ccc2c(c1)OCCO2`, “inactive”.
The result for `COc1ccc(S(=O)(=O)N2CCN(CC(=O)N3c4ccccc4CC3C)CC2)cc1OC` (configuration not stated) reads “inactive”; that for `O=C(N/N=C/c1cccc([N+](=O)[O-])c1)C1CC(=O)N(c2ccc(Br)cc2)C1` (configuration not stated), “inactive”.
With `CCOC(=O)c1sc(NC(=O)c2sc(C)nc2C)nc1C` the entry was “inactive”; with `CCCCSc1nnc(-c2ccc(NC(=O)CC)cc2)n1C`, “inactive”.
Consider `O=C(NNC(=O)c1cc(S(=O)(=O)N2CCCCC2)ccc1Cl)c1ccccc1O`, for which the Potency entry was “inactive”.
The result for `COc1ccc(C(=O)Nc2ccc(F)cc2F)cc1` reads 3160 nM (active); that for `O=C1COc2ccc(C(=O)CSc3ccc(Br)cc3)cc2N1`, “inactive”; that for `CCOC(=O)c1c(C)[nH]c(C2=NNC(=NC(C)COC)SC2)c1C` (configuration not stated), 1580 nM (active).
The result for `CCc1ccc(OCC(=O)OC(C)C(=O)NC2CC2)cc1` (configuration not stated) reads “inactive”; that for `Cc1cccc(-c2noc(CCC(=O)NC3CCCC3)n2)c1`, “inactive”.
The result for `CC(C)CNC(=S)Nc1ccc(F)cc1` reads “inactive”; that for `CC(=O)Nc1ccc(NC(=O)CCN2C(=O)C3CC=CCC3C2=O)cc1` (configuration not stated), “inactive”; that for `Cc1ccccc1NC(=O)Cc1nc(COC(=O)c2cccnc2Cl)cs1`, “inactive”.
Regarding `N/C(=N\OC(=O)Cc1ccc([N+](=O)[O-])cc1)c1ccccn1`, the Potency entry is “inactive”.
The result for `COn1c(-c2ccc(Cl)cc2Cl)nc2ncccc21` reads “inactive”.
With `O=C(COC(=O)c1ccncc1)c1ccccc1` the entry was “inactive”; with `CCC(=O)Nc1sc(C(=O)Nc2ccccc2)c(C)c1C(=O)OC`, 794 nM (active).
The result for `CCN(c1ccccc1)S(=O)(=O)c1cccc(C(=O)NCc2ccccc2CN2CCOCC2)c1` reads “inactive”; that for `COc1ccccc1Nc1nnc(SC(C)C(=O)NC2CC2)s1` (configuration not stated), “inactive”.
Regarding `O=C(Nc1ccc2c(c1)OCO2)C1CC1(Cl)Cl` (configuration not stated), the Potency result is “inactive”.
With `NC(=O)Cc1ccc2sc(-c3ccccc3)nc2c1` the figure was 3550 nM (active); with `CN(C(=O)CN1C(=O)/C(=C/c2ccc(Cl)cc2)SC1=S)C1CCS(=O)(=O)C1` (configuration not stated), “inactive”.
As for `Cc1cccc(NC(=O)COc2ccc(Br)cc2C)n1`, the Potency is 2820 nM (active).
With `COc1ccc(C)cc1NC(=O)c1cc(-c2ccccc2)nc2c1cnn2C(C)C` the entry was “inactive”; with `O=S(=O)(c1cccs1)N1CCN(CCOc2ccccc2)CC1`, “inactive”; with `O=C(COc1ccc2oc3c(c2c1)CCCC3)Nc1ccccn1`, 631 nM (active).
Regarding `CCC[C@H]1CCCC/C=C\CCCC(=O)OCCN1C(=O)OC(C)(C)C`, the Potency entry was “inactive”.
The result for `COc1cccc(C2=CC(=O)C[C@H](c3ccc(OC)c(OC)c3)C2)c1` reads “inactive”; that for `COc1cccc(NC(=O)c2ccc(Cn3cc([N+](=O)[O-])cn3)o2)c1`, “inactive”; that for `NS(=O)(=O)c1ccc(N2C(=O)C3C4CC(C(Br)C4Br)C3C2=O)cc1` (configuration not stated), “inactive”.
The result for `COc1cccc(/C=C2\C=C(c3ccc(C)cc3)OC2=O)c1OC(C)=O` reads “inactive”; that for `O=c1c2ccccc2nc2n1C(CSc1ccc(Cl)cc1)CN2` (configuration not stated), “inactive”; that for `COc1ccc(C2=Nc3cc(C)ccc3OC2)cc1`, 891 nM (active).
The result for `COc1ccc(CSc2nnnn2-c2ccc(O)cc2)cc1F` reads “inactive”; that for `Cc1ccc(CN2CC(C(=O)N3CCN(S(=O)(=O)c4ccccc4)CC3)CC2=O)cc1` (configuration not stated), “inactive”; that for `CCc1ccc(N(CC(=O)NCc2cccnc2)S(=O)(=O)c2ccccc2)cc1`, 2820 nM (active).
In the case of `Cc1ccc(S(=O)(=O)N2CCN(c3ncnc4ccccc34)CC2)cc1`, the Potency entry was “inactive”.
The result for `CNS(=O)(=O)c1cccc(C(=O)OCCCC(=O)c2ccccc2)c1` reads “inactive”.
With `Cc1cc(C(=O)Nc2nnc(C3CC3)s2)c(C)s1` the figure was 3550 nM (active); with `Cc1cc(Cl)ccc1OCc1nc(-c2ccncc2)no1`, 2820 nM (active).
In the case of `Cc1ccc(OCC(=O)Nc2ccc(-c3nnc(-c4ccco4)o3)cc2)cc1`, the Potency is 2820 nM (active).
On to `O=S(=O)(c1ccccc1)N(Cc1cccc(F)c1)c1ccccc1`, for which the Potency result is “inactive”.
With `C=CCN(CC=C)S(=O)(=O)c1ccc(C(=O)Nc2sc3c(c2C(N)=O)CCCCC3)cc1` the entry was “inactive”; with `CCOc1ccc2nc(C(=O)N3CCCC(C)C3)sc2c1` (configuration not stated), 2000 nM (active).
With `CCOc1ccc(S(=O)(=O)N2CCCCC2)cc1NC(=O)CN1CCCC1c1cccs1` (configuration not stated) the entry was “inactive”; with `CC(=O)Nc1ccc(NC(=O)COc2ccc(-c3ccccc3)cc2)cc1`, “inactive”.
With `O=C(Nc1ccc2c(c1)OCCO2)C1CCCN(c2ncccn2)C1` (configuration not stated) the figure was 398 nM (active).
For `Nc1nnc(SCC(=O)NCC(=O)Nc2ccc(F)c(F)c2F)s1`, the Potency entry is “inactive”.
With `O=C(NNC(=O)C1CCC1)c1ccccc1` the entry was “inactive”; with `Cc1noc(C)c1S(=O)(=O)Nc1ccc(C(=O)N2CCN(c3ccc(F)cc3)CC2)cc1`, “inactive”.
For the compound `CC(C#N)(NC(=O)CN1CCN(S(=O)(=O)c2cc(C(F)(F)F)ccc2Cl)CC1)C1CC1` (configuration not stated), the Potency entry was “inactive”.
The result for `CC1CCCC(C)N1C(=O)CSc1nnnn1C1CCCC1` (configuration not stated) reads “inactive”.
Take `COCCCNC(=O)COc1cc(C)c(Cl)c(C)c1`: the Potency entry was “inactive”.
With `Cc1cccc(C(=O)NCC(=O)OCC(=O)N(C)CC(=O)Nc2ccccc2Cl)c1` the entry was “inactive”.
With `COc1ccc(NC(=O)CC2COc3ccccc3O2)c(OC)c1` (configuration not stated) the entry was “inactive”; with `CC(C)Nc1ccc(-n2nc3ccccc3[n+]2[O-])cc1`, 355 nM (active).
With `Cc1sc2ncnc(N3CCC(C(=O)Nc4ccc(F)cc4Cl)CC3)c2c1C` the entry was “inactive”.
